From PubChem
JMJD2A Tudor: qHTS Assay for Inhibitors of JMJD2A-Tudor Domain; AID 504339, 2011; Lysine-specific demethylase 4A (Homo sapiens), O75164; AlphaScreen JMJD2A-Tudor / H3K4me3 peptide binding; Potency, µM (highest dose often 114 µM), inactives show at the top dose activity change, negative = inhibition, hits mostly inhibitors; 390,000 tested, 4.4% active; also: % is scaled to controls: 0 for no effect and ±100 for the full control effect; nearly all actives have a fitted effect of over 50% in size
G9a block: qHTS Assay for Inhibitors of Histone Lysine Methyltransferase G9a | Histone-lysine N-methyltransferase EHMT2 (Homo sapiens), Q96KQ7 | G9a H3K9 monomethylation, AlphaScreen, 2 h | Potency, µM (titrated, usually from 102 µM), for inactives: top-dose activity, negative = inhibition, actives largely listed as inhibitors | 350,000 tested, 8.8% active; also: % is scaled to controls: 0 for no effect and ±100 for the full control effect; nearly all actives have a fitted effect of over 75% in size
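Step 1: enzyme (final 20 nM) with compound, 15 min RT. Step 2: substrate peptide 500 nM and SAM 20 uM, 2 h RT. Step 3: anti-H3K9me1 antibody and AlphaScreen beads, 10 min, then plate read.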
PLK1 PBD inh: qHTS for Inhibitors of PLK1-PDB (polo-like kinase 1 - polo-box domain): Primary Screen; Serine/threonine-protein kinase PLK1 (Homo sapiens), P53350; Plk1 PBD binding of FITC phosphopeptide, fluorescence polarization; Potency, µM, without a hit: max response, negative = inhibition, hits mostly inhibitors; 360,000 tested, 2.8% active; also: series mostly up to about 57 µM; % is scaled to controls: 0 for no effect and ±100 for the full control effect; nearly all actives have a fitted effect of over 65% in size
HP1b binding inh: HTS for Inhibitors of HP1-beta Chromodomain Interactions with Methylated Histone Tails; AID 540317, 2011; Chromobox protein homolog 1 (Homo sapiens), P83916; AlphaScreen HP1-beta / biotin-H3K9me3 peptide binding; Potency, µM (doses to about 114 µM), inactives show top-dose activity change, negative = inhibition, most hits filed as inhibitors; 390,000 tested, 0.56% active; also: nearly all actives have a fitted effect of over 70% in size
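AlphaScreen: HP1-beta (50 nM) preformed 30 min with biotin-H3(1-18)K9me3 peptide (50 nM) in PBS pH 7.4, 0.01% Tween-20. Compound added for 30 min at RT, then streptavidin donor/nickel chelate acceptor beads (10 ug/mL) for 30 min.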
Sfp inh: qHTS Assay for Inhibitors of Bacillus subtilis Sfp phosphopantetheinyl transferase (PPTase); 4'-phosphopantetheinyl transferase ffp (Bacillus subtilis), Q9F4F7; Biochemical Sfp PPTase activity, qHTS; Potency, µM, for the others: largest response in the series, negative = inhibition, usual class: inhibitors; 310,000 tested, 3.5% active; AID 1490, 2009;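 also: the enzyme is Sfp with the accession as filed and its product quenches rhodamine fluorescence; 0% = enzyme reaction without inhibitor and -100% = no enzyme wells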
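With Hepes-Na pH 7.6 buffer containing 10 mM MgCl2, Sfp (15 nM) modified BHQ-2-YbbR (12.5 uM) using rhodamine-CoA (5 uM). Two reads 30 minutes apart at 525/598 nm yielded each well's rate.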
BAZ2B block: qHTS Assay for Inhibitors of BAZ2B | Bromodomain adjacent to zinc finger domain protein 2B (Homo sapiens), Q9UIF8 | AlphaScreen BAZ2B-H3K14Ac peptide displacement | 360,000 tested, 4.4% active | Potency, µM (highest dose often 114 µM), for inactives: at the top dose activity change, negative = inhibition, hits mostly inhibitors; also: % is scaled to controls: 0 for no effect and ±100 for the full control effect; nearly all actives have a fitted effect of over 60% in size
Target sequence (Q9UIF8 whole entry, looked up, the tested form may be a part): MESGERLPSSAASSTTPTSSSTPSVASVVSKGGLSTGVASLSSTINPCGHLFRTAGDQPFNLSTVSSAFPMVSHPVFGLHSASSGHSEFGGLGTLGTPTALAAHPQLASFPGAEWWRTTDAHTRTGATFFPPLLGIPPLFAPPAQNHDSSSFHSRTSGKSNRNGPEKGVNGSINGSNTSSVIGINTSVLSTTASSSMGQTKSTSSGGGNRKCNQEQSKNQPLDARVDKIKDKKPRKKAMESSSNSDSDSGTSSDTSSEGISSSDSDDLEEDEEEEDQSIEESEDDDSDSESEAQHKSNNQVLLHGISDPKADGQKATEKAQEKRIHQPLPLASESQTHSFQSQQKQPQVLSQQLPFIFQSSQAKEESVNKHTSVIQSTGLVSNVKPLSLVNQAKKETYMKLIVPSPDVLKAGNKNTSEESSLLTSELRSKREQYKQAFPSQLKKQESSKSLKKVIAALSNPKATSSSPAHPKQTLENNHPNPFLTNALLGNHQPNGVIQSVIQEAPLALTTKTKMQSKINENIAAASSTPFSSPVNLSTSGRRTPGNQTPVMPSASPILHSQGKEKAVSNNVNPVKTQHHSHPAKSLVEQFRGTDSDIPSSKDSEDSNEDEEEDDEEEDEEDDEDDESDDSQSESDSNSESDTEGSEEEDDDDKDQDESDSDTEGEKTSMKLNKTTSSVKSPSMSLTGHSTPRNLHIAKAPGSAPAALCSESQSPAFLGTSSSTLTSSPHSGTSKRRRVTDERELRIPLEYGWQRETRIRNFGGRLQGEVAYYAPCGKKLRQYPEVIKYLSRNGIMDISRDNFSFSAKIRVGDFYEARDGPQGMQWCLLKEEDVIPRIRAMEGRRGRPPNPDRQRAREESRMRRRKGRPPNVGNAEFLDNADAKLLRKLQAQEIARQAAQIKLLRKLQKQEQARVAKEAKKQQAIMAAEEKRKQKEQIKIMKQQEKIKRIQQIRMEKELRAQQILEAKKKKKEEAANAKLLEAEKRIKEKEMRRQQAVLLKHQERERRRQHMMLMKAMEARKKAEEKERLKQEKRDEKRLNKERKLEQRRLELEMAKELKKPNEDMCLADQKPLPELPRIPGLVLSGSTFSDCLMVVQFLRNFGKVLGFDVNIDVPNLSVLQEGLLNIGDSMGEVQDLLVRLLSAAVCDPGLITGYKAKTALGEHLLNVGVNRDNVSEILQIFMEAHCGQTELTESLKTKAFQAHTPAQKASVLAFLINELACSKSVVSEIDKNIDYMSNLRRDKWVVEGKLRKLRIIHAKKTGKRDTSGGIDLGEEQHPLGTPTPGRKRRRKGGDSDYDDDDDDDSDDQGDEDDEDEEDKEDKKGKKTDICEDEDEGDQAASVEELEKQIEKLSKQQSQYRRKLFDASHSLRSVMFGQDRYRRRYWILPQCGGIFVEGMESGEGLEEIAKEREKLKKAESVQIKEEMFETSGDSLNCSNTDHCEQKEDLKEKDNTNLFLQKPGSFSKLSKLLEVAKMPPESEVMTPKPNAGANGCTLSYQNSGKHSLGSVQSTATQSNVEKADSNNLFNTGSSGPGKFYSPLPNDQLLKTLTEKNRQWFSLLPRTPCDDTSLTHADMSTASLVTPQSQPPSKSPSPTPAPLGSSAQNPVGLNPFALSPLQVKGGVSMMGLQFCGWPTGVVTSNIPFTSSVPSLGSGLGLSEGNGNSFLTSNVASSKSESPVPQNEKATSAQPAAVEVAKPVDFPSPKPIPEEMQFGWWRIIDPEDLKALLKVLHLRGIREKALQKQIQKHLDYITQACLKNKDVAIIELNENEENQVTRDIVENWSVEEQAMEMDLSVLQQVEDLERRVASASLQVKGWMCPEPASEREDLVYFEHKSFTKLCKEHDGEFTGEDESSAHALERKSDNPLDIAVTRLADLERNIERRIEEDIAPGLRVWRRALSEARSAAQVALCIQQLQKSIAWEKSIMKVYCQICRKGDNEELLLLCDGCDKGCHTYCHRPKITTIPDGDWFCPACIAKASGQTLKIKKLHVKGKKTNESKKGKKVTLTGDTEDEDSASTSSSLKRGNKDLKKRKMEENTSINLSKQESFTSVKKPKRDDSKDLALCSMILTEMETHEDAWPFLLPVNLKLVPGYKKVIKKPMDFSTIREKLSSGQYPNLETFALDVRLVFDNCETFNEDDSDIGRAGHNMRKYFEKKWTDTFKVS
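Compounds, titrated to a top concentration of 110 uM, were incubated 30 min at room temperature with preformed BAZ2B/acetyl-K14 H3 peptide complex (50 nM each). Proximity signal was measured by AlphaScreen after 20 min with beads.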
Numbers without * were called inactive; ? = inconclusive; . = no result shown; [ ] = another dose, or the depositor's remark. Compounds with a hit are over-represented: about 12% of the library has one in this group of screens. Calls follow the shape of the dose curve; as a rule, active = well fitted curve in the direction sought with a large enough effect; inconclusive = small, poorly fitted or top-dose-only effect, or another doubt; inactive = no such curve, though single readings can be large; an effect the other way counts as inactive or inconclusive. Potency is read from the fitted curve at half-maximal effect.

SMILES	JMJD2A Tudor	G9a block	PLK1 PBD inh	HP1b binding inh	Sfp inh	BAZ2B block
COc1cccc(CNC(=O)Nc2cccs2)c1	-22.2%	44.7µM*	-19.4%	-5.7%	44.7µM*	-13.0%
Cc1c(Cl)cccc1-n1c(CCC(=O)O)ccc1-c1cccs1	-34.3%	?	.	4.1%	.	-33.2%
S=c1[nH]nc(-c2ccccn2)n1/N=C/c1cccc2ccccc12	5.62µM*	0.398µM*	26.7µM*	?	-12.2%	28.2µM*
CCOc1ccc(NC(=S)NC(=O)c2cncc(Br)c2)cc1	-18.9%	.	-2.7%	6.8%	.	.
CCc1ccccc1N(CC(=O)N1CCCC1)S(C)(=O)=O	8.5%	6.2%	-2.1%	38.7%	12.2%	4.5%
CC(=O)c1ccc(S(=O)(=O)NCCC(=O)NC2CCN(Cc3ccccc3)CC2)cc1	4.47µM*	.	-17.5%	14.1µM*	.	.
Cc1oc2c(c1C(=O)Nc1cccc3ccccc13)CCCC2	?	1.9%[59 µM]	2.99µM*	?	15.4%	-1.6%
CC1(C)CC2(CCCN(C(=S)Nc3ccccc3)C2)CCO1 (centres undefined)	-1.1%	22.7%	-14.2%	17.5%	-1.8%	-14.0%
CCCN(CCC)C(=O)c1cc([N+](=O)[O-])cc2c1-c1ccc([N+](=O)[O-])cc1C2=C(C#N)C#N	?	44.7µM*	?	-13.3%	50.1µM*	?
COc1cc(-c2cc3n(C)c(C)c(CCC(=O)NC4CCCCC4)c(=O)n3n2)cc(OC)c1OC	-2.6%	13.6%[59 µM]	.	15.2%[57 µM]	.	-4.9%
CCOc1ccc(/C=C/C2=Cc3c(sc(NC(=O)CSc4n[nH]c(N)n4)c3C#N)C(C)(C)C2)cc1	?	?	-16.1%	-30.3%	39.8µM*	39.8µM*
COc1ccc2c(c1)CC/C(=C\c1ccc(C)o1)C2=O	?	50.1µM*	-5.1%	?	44.7µM*	44.7µM*
Cc1ccc(CNC(=O)N2CCN(c3ccc(C)cc3)CC2)cc1	-17.2%	?	-26.4%	8.6%	8.4%	-35.4%
COc1ccc(C2=Nn3c(nnc3-c3cccc(OC)c3OC)SC2)c(OC)c1	-21.4%	.	.	.	-3.9%	.
C=CCn1c(Cc2cccs2)nnc1SCC(=O)c1ccc2ccccc2c1	-23.9%	28.2µM*	-1.9%	13.8%	-15.9%	-8.5%
CC(Sc1nnc(-c2ccc(Cl)cc2Cl)n1Cc1ccccc1)C(=O)Nc1nccs1 (centres undefined)	79.4µM*	-37.5%[59 µM]	?	?	-0.4%	-7.2%
O=C(c1ccco1)N1CCN(/C=C2\Nc3ccccc3C(=O)N2c2ccc(F)cc2)CC1	-6.1%	.	.	29.4%	.	.
NCCCC[C@@H]1NC(=O)[C@H](CCC(=O)O)NC(=O)c2cc([N+](=O)[O-])cc(I)c2OCC[C@@H](C(N)=O)NC1=O	?	31.6µM*	-13.5%	-6.9%	9.3%	?
O=C1CSc2ccccc2N1	-23.3%	.	-4.1%	37.2%	.	.
CCn1c(=S)[nH]c2c(=O)n(C)c(=O)n(C)c21	5.01µM*	.	-15.9%	?	.	.
CCn1c(C)nc2cc(C(=O)N/N=C/c3ccc(O)c(O)c3O)ccc21	6.31µM*	2µM*	8.44µM*	8.91µM*	2.24µM*	11.2µM*
CCC1CCCCN1CCCNC(=O)C1CCCN(S(=O)(=O)N2CC(C)CC(C)C2)C1 (centres undefined)	-20.8%	-6.9%	-10.7%	26.9%	7.1%	23.9%[57.1 µM]
CCn1nccc1NC(=O)c1csc([C@H]2C[C@H](O)[C@@H](CO)O2)n1	.	.	-5.5%	.	.	.
O=C(N/N=C/c1cc([N+](=O)[O-])ccc1O)C1CCCCC1	-19.7%	10.5%[59 µM]	-2.9%	31.5%	22.0%	-32.6%
